Test results as given in PubChem BioAssay (NCI).
About 83,000 compounds went through this panel and 20% of them were active in at least one assay; those are over-represented in the sample as a whole.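 Assay: single dose, 48 h. Readout: percent growth (0 = no net growth; negative = cell death). Active: <10.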 Calls of active or inactive are those of the source.

Experiments:
Assay in all cases: NCI-60 one-dose screen, 48 h (100 = growth as untreated, 0 = no growth, -100 = all killed)
Conditions in all cases: 10 µM unless noted
[1] = tested on: DU-145 prostate
[2] = tested on: K-562 leukemia
[3] = tested on: MALME-3M melanoma
[4] = tested on: MDA-MB-231 breast
[5] = tested on: RXF 393 renal
[6] = tested on: SF-268 CNS
[7] = tested on: SF-295 CNS
[8] = tested on: SF-539 CNS
[9] = tested on: UACC-257 melanoma
[10] = tested on: M14 melanoma
[11] = tested on: HCT-15 colon
[12] = tested on: HT29 colon
[13] = tested on: SNB-75 CNS
[14] = tested on: SNB-19 CNS
[15] = tested on: U251 CNS
[16] = tested on: PC-3 prostate
[17] = tested on: UACC-62 melanoma
[18] = tested on: LOX IMVI melanoma
[19] = tested on: SK-MEL-28 melanoma
[20] = tested on: SK-MEL-5 melanoma

Measured: growth

Cc1ccc(NC(=O)Cn2c(Br)nc3c2c(=O)n(C)c(=O)n3C)cc1
inactive: [1] 44.1% | [2] 51.6% | [6] 56.1% | [9] 62.2% | [10] 43.1% | [11] 45.8% | [12] 55.2% | [14] 50.7% | [16] 30.3% | [17] 45.5% | [19] 52%
active: [3] -36% | [4] -19.2% | [5] -3.2% | [7] 0.92% | [8] 1.55% | [13] 5.65% | [15] 4.05% | [18] -9.57%

CN(C)CCN1C(=O)c2cccc3c(/C=C/CN4C(=O)c5cccc6cccc(c56)C4=O)ccc(c23)C1=O
active: [2] -46.8% | [3] -62.4% | [4] -57.4% | [11] -75.6% | [19] -56.5%
inactive: [1] 113% | [5] 57% | [6] 101% | [7] 106% | [8] 92.8% | [9] 92% | [10] 77.9% | [12] 94% | [13] 90.6% | [15] 90.8% | [16] 71.7% | [20] 82.2% | [17] 98.7% | [18] 30.3%

CC(=O)c1sc2sc(C(C)=O)c(C)c2c1C
inactive: [1] 111% | [2] 95.5% | [3] 126% | [4] 101% | [5] 93% | [6] 97.1% | [7] 105% | [8] 85.1% | [9] 81.3% | [10] 107% | [11] 105% | [12] 79.4% | [13] 90.6% | [14] 105% | [15] 93.9% | [16] 77.7% | [17] 75% | [18] 95.6% | [19] 100%

Cc1ccc(-c2nc(-c3cn(C)c4ncccc34)cs2)cc1
inactive: [2] 10.3% [100 µM]
active: [1] -56.4% [100 µM] | [3] -40% [100 µM] | [4] -14.6% [100 µM] | [5] -37.8% [100 µM] | [6] 2.72% [100 µM] | [7] -42.2% [100 µM] | [8] -79% [100 µM] | [9] -7.24% [100 µM] | [10] -63.7% [100 µM] | [11] -18% [100 µM] | [12] -68.1% [100 µM] | [13] -40.2% [100 µM] | [15] -7.83% [100 µM] | [16] -20.6% [100 µM] | [20] -84.9% [100 µM] | [17] -50.3% [100 µM] | [18] -41% [100 µM] | [19] -19.7% [100 µM]

CC1(C)CC2=C3C=C[C@@H]4[C@@]5(C)CCC(=O)C(C)(C)[C@@H]5CC[C@@]4(C)[C@]3(C)CC[C@@]2(C(=O)O)C[C@H]1O
inactive: [1] 65% | [2] 33.1% | [5] 29.1% | [6] 32.6% | [7] 20.5% | [8] 34.8% | [9] 10.5% | [10] 17.6% | [12] 14% | [13] 19.2% | [15] 22.6% | [16] 40.4% | [20] 14% | [17] 20.6% | [19] 25%
active: [3] 3.59% | [4] -8.81% | [11] 6.74% | [18] 7.33%

CC(=C(c1ccc(OCCN2CCCCC2)cc1)c1ccc(OCCN2CCCCC2)cc1)c1ccc(Cl)cc1
active: [1] -92.8% | [2] -65.7% | [3] -84.3% | [4] -85.1% | [5] -78.8% | [6] -77.2% | [7] -92.1% | [8] -94.9% | [9] -82.1% | [10] -81.9% | [11] -88.3% | [12] -86.3% | [14] -91.2% | [15] -90.7% | [16] -82.4% | [20] -96.9% | [17] -76.9% | [18] -94.5% | [19] -96.1%

CCOC(=O)c1c(C)nc2ccccc2c1/C=C/c1ccccc1
active: [20] -0.202%
inactive: [1] 91.9% | [2] 44.4% | [3] 111% | [4] 81.9% | [5] 113% | [6] 85.4% | [7] 66.4% | [8] 89% | [9] 76.6% | [10] 82.8% | [11] 64.3% | [12] 82.6% | [14] 77.3% | [15] 79.7% | [16] 69.9% | [17] 52.2% | [18] 71.8%

S=c1[nH]c(=S)c2c(-c3ccccc3)c(-c3ccccc3)oc2[nH]1
inactive: [1] 109% | [2] 80.2% | [3] 107% | [4] 99% | [5] 91.2% | [6] 104% | [7] 97.5% | [8] 98.3% | [9] 80.1% | [10] 105% | [11] 99.1% | [12] 102% | [14] 96.2% | [15] 95.9% | [16] 103% | [20] 108% | [17] 93.9% | [18] 96.5% | [19] 105%

O=C(/C=C/c1ccc(Oc2ccc(Br)cc2)cc1)c1ccc(Br)cc1
inactive: [1] 102% | [2] 91.8% | [3] 98% | [4] 101% | [5] 100% | [6] 101% | [7] 100% | [8] 102% | [9] 98.1% | [10] 93.5% | [11] 98.5% | [12] 100% | [14] 97.6% | [15] 95% | [16] 100% | [20] 102% | [17] 91.4% | [18] 96.2% | [19] 105%

CN1CCN(CCCOc2cccc3nc(Nc4ccc(F)c(F)c4)ccc23)CC1
inactive: [5] 16.4% | [6] 26%
active: [1] 7.31% | [2] -41.5% | [3] -64.8% | [4] -69.9% | [7] -65% | [8] -53.5% | [9] -76.7% | [10] -78.5% | [11] -79.9% | [12] -69.5% | [14] -17.4% | [15] -70.3% | [16] -43.6% | [20] -100% | [17] -75.4% | [18] -87.7% | [19] -82.3%

C#COc1cccc(Nc2ncnc3cc(NC(=O)[C@@H](C)Cl)ccc23)c1
active: [2] 7.85% [6.25 µM] | [5] 7.55% [6.25 µM] | [7] 7.32% [6.25 µM] | [8] -5.67% [6.25 µM] | [12] 0.0167% [6.25 µM] | [15] 4.37% [6.25 µM] | [16] 8.91% [6.25 µM]
inactive: [1] 13% [6.25 µM] | [3] 38.2% [6.25 µM] | [4] 24.5% [6.25 µM] | [6] 21.6% [6.25 µM] | [9] 36.9% [6.25 µM] | [10] 10.4% [6.25 µM] | [11] 11.6% [6.25 µM] | [14] 19.3% [6.25 µM] | [20] 14.2% [6.25 µM] | [17] 24.9% [6.25 µM] | [18] 11.4% [6.25 µM] | [19] 38% [6.25 µM]

N=C(N)c1ccc(-c2ccc(-c3ccccc3)s2)cc1
active: [2] 1.35% | [11] -28.3% | [12] -5% | [15] 9.73% | [18] -70.2%
inactive: [1] 29.5% | [3] 97.2% | [4] 10.3% | [5] 78.7% | [6] 76.4% | [7] 40.6% | [8] 78.5% | [9] 103% | [10] 81.1% | [14] 50.1% | [16] 51.3% | [20] 95.5% | [17] 94.9% | [19] 113%

CNC(C)[C@H]1CCC2C3CC=C4C(=O)[C@@H](NC(=O)C=C(C)C)CC[C@]4(C)C3CC[C@@]21C (stereo partly drawn)
active: [2] -62.1% | [3] -52.2% | [4] -12.4% | [5] -59% | [6] -15.7% | [7] -8.38% | [8] -92.5% | [9] -30.8% | [10] -53.7% | [11] -54.1% | [12] -52% | [16] 6.67% | [20] -89.8% | [17] -67.2% | [18] -54% | [19] -86.1%
inactive: [1] 52.9% | [14] 53.4% | [15] 18.2%

Cc1ccc(/C=C/C(=O)c2cccc(OCCCOc3cccc(C(=O)/C=C/c4ccc(C)cc4)c3)c2)cc1
inactive: [1] 88.9% | [2] 52.9% | [3] 98.8% | [4] 86.8% | [5] 85.7% | [6] 79.6% | [7] 77.4% | [8] 83.8% | [9] 96.4% | [10] 73.4% | [11] 64.4% | [12] 51.5% | [13] 70.2% | [15] 41% | [16] 72.2% | [20] 90.2% | [17] 62.9% | [18] 25.5% | [19] 97.7%

CC(=O)c1ccc(Nc2nccc(-c3ccc4ccccc4c3)n2)cc1
inactive: [1] 105% | [2] 59.6% | [3] 101% | [4] 102% | [5] 85.1% | [6] 93.6% | [7] 100% | [8] 100% | [9] 104% | [10] 97.6% | [11] 85.7% | [12] 91.4% | [14] 94.9% | [15] 95.5% | [16] 91.5% | [20] 97.6% | [17] 88% | [18] 99% | [19] 107%

O=C1c2ccccc2C(=O)c2c1c(C(=O)NCc1ccccc1)c1ccccn21
inactive: [1] 104% | [2] 84.5% | [3] 108% | [4] 96.8% | [5] 104% | [6] 104% | [7] 98.1% | [8] 104% | [9] 90.2% | [10] 105% | [11] 114% | [12] 80.6% | [14] 93.9% | [15] 93.6% | [16] 95.4% | [20] 99.6% | [17] 92.2% | [18] 103% | [19] 113%
